# Test results reported in PubChem BioAssay AID1117283 (Broad Institute, 2014).
# Measured potencies and affinities stand elsewhere. Calls of active or inactive are those of the source.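 Rule for the calls: active = fluorescent signal decreased by at least 40%; inconclusive = no clear call, values can overlap the other calls; inactive = the rest, including activity opposite to the expected direction.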
# Experiment: inhibition of fibronectin matrix deposition – AH1F cells, Alexa488-fibronectin fluorescence, cherry-pick, set 2, dose response (AID 1117283);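 note: AH1F fibroblasts given Alexa488-labelled fibronectin at 24 nM final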
# Conditions: AH1F fibroblasts, overnight; series mostly up to 35 µM; activity change, negative = inhibition: at the top concentration
row,Compound,"activity change, negative = inhibition"
1,C[C@H](CO)N1C[C@H](C)[C@@H](CN(C)C(=O)Nc2cccc3ccccc23)Oc2c(NC(=O)Nc3ccc(C(F)(F)F)cc3)cccc2C1=O,3.45% (inactive)
2,C[C@H]1CN([C@@H](C)CO)C(=O)c2cc(-c3ccccc3)cnc2O[C@@H]1CN(C)Cc1ccccc1,-1.31% (inactive)
3,C[C@@H]1CN([C@@H](C)CO)C(=O)c2cc(-c3ccccc3)cnc2O[C@H]1CN(C)C(=O)c1cccc(F)c1,-1.69% (inactive)
4,Cc1ccc(S(=O)(=O)N2CC[C@@H]3[C@@H](CO)Nc4ccc(-c5cccc(C(=O)N(C)C)c5)cc4[C@@H]32)cc1,1.42% (inactive)
5,C[C@@H]1CN([C@@H](C)CO)C(=O)c2cc(-c3ccncc3)cnc2O[C@@H]1CN(C)C(=O)Cc1cccnc1,0.086% (inactive)
6,COc1cccc(-c2ccc3c(c2)[C@H]2[C@H](CCN2S(=O)(=O)c2cccc(OC)c2)[C@H](CO)N3)c1,2.28% (inactive)
7,CO[C@H]1CN(C)C(=O)c2cc(NC(=O)Nc3cc(Cl)cc(Cl)c3)ccc2OC[C@@H](C)NC[C@@H]1C,4.31% (inactive)
8,CO[C@H]1CN(C)C(=O)c2cc(NC(=O)Nc3ccc(Cl)c(Cl)c3)ccc2OC[C@@H](C)NC[C@H]1C,6.57% (inactive)
9,CO[C@H]1CN(C)C(=O)c2ccc(NC(=O)c3ccc(-c4ccccc4)cc3)cc2OC[C@@H](C)NC[C@H]1C,2.37% (inactive)
10,COc1ncccc1C(=O)NC1CCCc2c1cnn2-c1ccc(C)c(C)c1 (configuration not stated),-5.54% (inactive)
11,Cc1ccc(O)c(-c2cc(-c3cccc(Br)c3)n[nH]2)c1,6.22% (inactive)
12,O=C(CCC(=O)c1cccs1)NCc1cccnc1,-2.53% (inactive)
13,C[C@H]1CN([C@@H](C)CO)C(=O)c2cc(NC(=O)C3CCCCC3)ccc2O[C@@H]1CN(C)Cc1ccc(-c2ccccc2)cc1,-0.105% (inactive)
14,COC(=O)C[C@@H]1CC[C@@H]2[C@@H](COc3ccc(NC(=O)Cc4cccs4)cc3C(=O)N2C)O1,-6.16% (inactive)
15,O=C(Nc1ccccc1F)N1C[C@@H]2[C@H](c3ccccc31)[C@H](CO)N2C(=O)C1CC1,2.39% (inactive)
16,COCC(=O)Nc1ccc2c(c1)C(=O)N(C)[C@H]1CC[C@@H](CC(=O)NCc3ccccc3Cl)O[C@H]1CO2,8.86% (inactive)
17,C[C@@H]1CN([C@H](C)CO)C(=O)c2cc(NC(=O)C3CCCCC3)ccc2O[C@@H]1CN(C)Cc1ccc(-c2ccccc2)cc1,-5.41% (inactive)
18,Cc1ccc(Nc2nnc(SCc3ccccc3)s2)cc1,1.45% (inactive)
19,CCCCOc1ccc(C(C)NC(=O)C2CCCN(S(=O)(=O)CCC)C2)cc1 (configuration not stated),2.62% (inactive)

row,Compound,"activity change, negative = inhibition"
1,C[C@H](O)C#Cc1ccc2c(c1)O[C@@H](CN(C)C)[C@H](C)CN([C@H](C)CO)S2(=O)=O,-5.23% (inactive)
2,Nc1c(C(=O)NCc2ccco2)nnn1Cc1ccccc1,1.35% (inactive)
3,C[C@H](CO)N1C[C@H](C)[C@@H](CN(C)Cc2ccccc2)Oc2ncc(-c3ccccc3)cc2C1=O,11.5% (inactive)
4,COCC(=O)Nc1ccc2c(c1)C(=O)N(C)[C@H]1CC[C@@H](CC(=O)NCc3ccccc3Cl)O[C@@H]1CO2,8.6% (inactive)
5,CO[C@@H]1CN(C)C(=O)c2cc(NC(=O)Nc3cc(Cl)cc(Cl)c3)ccc2OC[C@@H](C)NC[C@@H]1C,7.38% (inactive)
6,N#Cc1ccc(-c2ccc3c(c2)[C@H]2[C@H](CCN2S(=O)(=O)c2cccc(F)c2)[C@@H](CO)N3)cc1,8.8% (inactive)
7,C[C@@H]1CN([C@H](C)CO)C(=O)c2cc(NC(=O)CCCN(C)C)ccc2O[C@@H]1CN(C)Cc1ccc(-c2ccccc2)cc1,2.6% (inactive)
8,COc1cccc(-c2ccc3c(c2)[C@@H]2[C@@H](CCN2S(=O)(=O)c2cccc(OC)c2)[C@H](CO)N3)c1,-8.42% (inactive)
9,C[C@H](CO)N1C[C@H](C)[C@H](CN(C)C)Oc2cc(C#C[C@@H](C)O)ccc2S1(=O)=O,2.53% (inactive)
10,CN(C)c1ccc(-c2ccnc3c2CC(C)(C(=O)NCC2CC2)O3)cc1 (configuration not stated),10.7% (inactive)
11,CCOC(=O)C1=C(C)Nc2nc3ccccc3n2C1c1ccncc1 (configuration not stated),-4.18% (inactive)
12,CCCc1cc(C(=O)OC)c(NC(=O)CCC(=O)O)s1,8.2% (inactive)
13,C[C@H](CO)N1C[C@H](C)[C@H](CN(C)Cc2ccc(-c3ccccc3)cc2)Oc2ccc(NC(=O)C3CCCCC3)cc2C1=O,-3.46% [at 30 µM] (inactive)
14,CO[C@H]1CN(C)C(=O)c2cc(NC(=O)Nc3ccc(Cl)c(Cl)c3)ccc2OC[C@H](C)NC[C@H]1C,-2.19% (inactive)
15,CO[C@@H]1CN(C)C(=O)c2ccc(NC(=O)c3ccc(-c4ccccc4)cc3)cc2OC[C@@H](C)NC[C@H]1C,-2.89% (inactive)
16,CO[C@H]1CN(C)C(=O)c2ccc(NC(=O)Nc3cc(Cl)cc(Cl)c3)cc2OC[C@H](C)NC[C@@H]1C,9.25% (inactive)
17,C[C@H](O)C#Cc1ccc2c(c1)O[C@@H](CN(C)C)[C@H](C)CN([C@@H](C)CO)S2(=O)=O,-3.5% (inactive)
18,C[C@H]1CN([C@@H](C)CO)C(=O)c2cc(-c3ccccc3)cnc2O[C@H]1CN(C)Cc1ccccc1,11.9% (inactive)
